Screening data: PubChem, National Center for Advancing Translational Sciences (NCATS)
HT1080NT lethal: kills 2HG-producing HT-1080-NT fibrosarcoma cells. Potency, µM (titrated, usually from 46.1 µM), for inactives: at the top dose activity, negative = less viability, actives largely listed as cytotoxic. HT-1080-NT fibrosarcoma viability, CellTiter-Glo ATP luminescence, 48 h. actives 1.6% (n = 360,000);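 note: NT is the 2HG producing partner of a matched IDH1 knockdown line; 0% = DMSO-treated cells and -100% = media-only wells without cells; nearly all actives have a fitted effect of over 55% in size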
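Viability of the 2HG-overproducing fibrosarcoma line after 48 hours of compound exposure at 37 degrees C was determined by luminescence with CellTiter-Glo, and concentration-effect curves were then fitted and categorized.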
HepG2 viability: counter-screen for TGF-b inhibitors: cytotoxicity in HepG2 cells. HepG2 CAGA-GFP viability, ATP luminescence, 18 h. actives 0.76% (n = 410,000). Potency, µM (highest dose often 46.1 µM), for the others: at the top dose activity change, negative = cytotoxicity, usual class: cytotoxic
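HepG2 CAGA-GFP cells (1000/well, DMEM with 1% FBS) received compound, then TGF-beta at 500 pg/mL final, and were incubated 18 hours at 37 degrees C. Viability was read by CellTiter-Glo luminescence. Media-only wells were set as complete cell-killing and DMSO as no toxicity.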
HT1080 IDH1KD tx: toxicity to HT-1080 IDH1 knockdown cells (counter line); HT-1080 IDH1 knockdown viability, ATP luminescence, 48 h; AID 686971; actives 2% (n = 360,000); Potency, µM (highest dose often 46.1 µM), without a hit: at the top dose activity, negative = toxicity, hits mostly cytotoxic;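 note: 0% = DMSO wells and -100% = cell-free medium wells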
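Using the IDH1-knockdown HT-1080 line run in the same batch and compound series as the NT line, viability after 48 h at 37 °C was determined by CellTiter-Glo luminescence and expressed as % activity.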
TGFb SMAD3 inh: TGF-b pathway inhibition. HepG2 CAGA-GFP TGF-b/SMAD3 reporter, GFP fluorescence, 18 h; TGF-beta stimulated, 500 pg/mL final. Potency, µM (series often up to 46.1 µM), without a hit: top-dose activity, negative = inhibition, actives largely listed as inhibitors. actives 1.2% (n = 410,000). AID 588855; note: % is set by controls: 0 for no effect and ±100 for the full control effect; nearly all actives have a fitted effect of over 65% in size
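Using HEPG2 CAGA-GFP reporter cells at 1000 cells/well, we pinned test compounds, stimulated with recombinant TGF-beta (500 pg/mL final) and measured total well GFP after 18 h.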
ATXN2 expr inh: reduces ATXN2 reporter expression in HEK-293 cells | HEK-293 ATXN2-luciferase reporter, luminescence, 24 h | Potency, µM (series often up to 57 µM), without a hit: at the highest dose activity change, negative = inhibition, usual class: inhibitors | actives 0.72% (n = 360,000) | AID 1745845; note: % is set by controls: 0 for no effect and ±100 for the full control effect; nearly all actives have a fitted effect of over 55% in size
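ATXN2-luciferase reporter cells (luciferase flanked by upstream and downstream ATXN2 gene portions) were treated 24 h at 37 °C with compounds at up to 57 uM. SteadyGlo luminescence gave expression; GF-AFC fluorescence gave viability.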
ATXN viability: reduces viability in counter-screen for ATXN expression inhibitors. S2 cells (HEK-293 line with an ATXN2-luciferase reporter) viability, CellTiter-Fluor protease fluorescence, 24 h. Potency, µM (series often up to 56.7 µM), most hits filed as cytotoxic. actives 0.49% (n = 400,000). AID 651635; note: nearly all actives have a fitted effect of over 40% in size
* = called active by the depositor; i = inactive; ? = inconclusive; / = no result given; ! = not confirmed by another sample; [ ] = another dose, or the depositor's remark. An excerpt weighted towards active compounds, which were near 3.9% of everything screened. Calls come from the whole dose curve; as a rule, active = well fitted curve in the direction sought with a large enough effect; inconclusive = small, poorly fitted or top-dose-only effect, or another doubt; inactive = no such curve, though single readings can be large; an effect the other way counts as inactive or inconclusive. Potency is the fitted concentration of half-maximal effect.

SMILES	HT1080NT lethal	HepG2 viability	HT1080 IDH1KD tx	TGFb SMAD3 inh	ATXN2 expr inh	ATXN viability
COc1ccc(-c2nc3cc(C)ccc3cc2CN(C(=O)c2cc(C)nn2C)C2CC2)cc1OC	/	/	/	/	/	i
O=C(Nc1cccc(Cl)c1)c1ccc2c(c1)CCN2S(=O)(=O)c1ccccc1	/	-14%	/	-9%	-11%	?
CCN(Cc1ccccc1)S(=O)(=O)c1ccc(C(=O)Nc2nnc(C3CC3)o2)cc1	-15%	-34%	-17%	-12%	20µM*	i
CC(C)(C)n1ncc2c(=O)n(Cc3ccc(Cl)c(OC(F)(F)F)c3)cnc21	/	-21%	/	?	/	/
FC(F)(F)c1ccccc1NC(=S)NN=C1CCCCCC1	13µM*	-22%	18µM*	-26%	-11%	i
CCc1ccc2oc(C(=O)N3CCN(c4ccc(OC)cc4)CC3)cc(=O)c2c1	-4%	0%	-2%	5%	-24%	i
COc1ccc(-c2cc3nc(-c4ccccc4)cc(N4CCC(O)CC4)n3n2)cc1	18µM*	-1%	?	?	/	i
CCCCCNCc1ccc(Cl)cc1	0%	-8%	3%	-1%	-5%	i
CCCCCCCCCCCCCCCC[N+](C)(C)CCN(Cc1ccc(OC)cc1)c1ncccn1	16µM*	10µM*	18µM*	?	35µM*!	25µM*!
COc1cc(N)ccc1Nc1c2ccccc2nc2ccccc12	?	-74%	23µM*	?	?	/
O=C(Cn1cc(S(=O)(=O)Cc2ccccc2Cl)c2ccccc21)Nc1cccc(C(F)(F)F)c1	/	16µM*	/	?	/	/
CCOC(=O)c1c(NC(=O)C(C)Sc2cn(CCNC(=O)c3c(F)cccc3F)c3ccccc23)sc2c1CCC2 (stereo not given)	/	2%	/	22%	-7%	?
Cc1cc(C)c2c(C)nn(-c3ccccc3)c2n1	-1%	-17%	8%	2%	4%	i
CCCCOc1ccc(CNC(=O)CCCN2C(=O)CSc3c2c(C)nn3-c2ccccc2)cc1	/	-23%	/	?	?	?
O=C1/C(=C/c2ccncc2)SC(=S)N1C1CCS(=O)(=O)C1 (stereo not given)	?	20µM*	-29%	?	-10%	?
CNc1ccc(C=C2c3ccccc3-c3ccccc32)cc1	/	-40%	/	?	/	/
COc1ccc(NC(=O)C2CCCN(c3nnc(C)c4c(C)n(-c5ccccc5)nc34)C2)cc1Cl (stereo not given)	/	18µM*	/	16µM*	13µM*	11µM*
Cc1ccc2c(c1)c1c3n2CCN(C(=O)CN2CCN(C)CC2)C3CCC1 (stereo not given)	23µM*	-93%	?	?	-7%	i
COc1cc(/C=N\Nc2nc3ccccc3[nH]2)cc(OC)c1OC	-24%	-38%	-20%	?	4%	i
Cc1cccc(CNC(=O)CCCn2c(=O)c3cccn3c3ccc(F)cc32)c1	/	4%	/	-18%	/	/
COc1cccc(OC)c1CN1CCC2(CCC(CNC(=O)c3ccccc3)O2)CC1 (stereo not given)	/	/	/	/	/	i
COc1ccc2c(-c3ccc(S(N)(=O)=O)cc3)c(-c3ccc(S(C)(=O)=O)cc3)sc2c1	23µM*	-34%	?	-32%	?	i
CCOc1ccc(CCNC(=O)Cn2ncc3c(=O)oc4ccc(C)cc4c32)cc1	/	-2%	/	-9%	/	/
CN(C)CCCNc1nc2cc(-c3ccc(F)cc3)sc2c(=O)n1C	?	-85%	16µM*	?	20µM*	?
CCCN(CCC)C(=O)Cn1c(=O)n(-c2ccc(CC)cc2)c(=O)c2ccc(C(=O)NCCc3ccccc3)cc21	/	2%	/	-3%	12%	i
SMILES	HT1080NT lethal	HepG2 viability	HT1080 IDH1KD tx	TGFb SMAD3 inh	ATXN2 expr inh	ATXN viability
O=c1[nH]c(SCc2ccccc2)ncc1S(=O)(=O)c1ccccc1	10%	/	10%	/	/	/
COc1ccc(-c2c(C3C4C=CCC(C)C4C(=O)N3Cc3ccccc3)ccc3ccccc23)cc1OC (stereo not given)	/	-18%	/	?	/	/
Cc1ccc(S(=O)(=O)Nc2nc3ccccc3nc2Nc2cccc(S(=O)(=O)N3CCCC3)c2)cc1	-23%	-42%	-26%	43%	?	?
Cc1ccc(S(=O)(=O)Nc2cccc(-c3ccc4nncn4n3)c2)cc1	4.6µM*	-12%	3.3µM*	-20%	-16%	i
COc1ccc(/C=N/OCC(=O)NC(c2ccccc2)c2ccccc2)c(OC)c1	-1%	3%	-8%	?	-10%	i
CCc1c(C)nc(Nc2nc(C)c3cc(OC)ccc3n2)[nH]c1=O	15%	-6%	7%	-15%	2%	i
COc1ccc(-c2ccc3[nH]c4c(c3c2)CCN2C(=O)[C@@H]([C@H](C)O)[C@@H](N(C)C(=O)Nc3cc(Cl)cc(Cl)c3)C[C@@H]42)cc1	?	-41%	15%	?	?	i
COc1ccc(CC(=O)NCc2ccc(-n3cccc3)cc2)cc1OC	4.6µM*	-4%	1.8µM*	0%	-24%	?
Cc1ncc2c(c1CNC(=O)c1ccc3c(c1)OCO3)CCN(C(=O)/C=C/c1ccccc1Cl)C2	/	/	/	/	/	i
NC(Cc1ccc(F)cc1)c1csc(Nc2cc(Oc3ccccc3)ncn2)n1 (stereo not given)	?	13µM*	16µM*	?	?	28µM*
CC(C)(C)c1ccc(C(=O)NC2(C(F)(F)F)NC(=O)N(CCc3ccccc3)C2=O)cc1 (stereo not given)	/	20µM*	/	10µM*	?	?
CCOC(=O)c1ccc(NC(=O)C2CCCN(S(=O)(=O)c3ccc(F)cc3)C2)cc1 (stereo not given)	?	-2%	?	-10%	32µM*	?
COc1ccc(OCC(=O)N/N=C/c2ccc(O[C@@H]3O[C@H](CO)[C@@H](O)[C@H](O)[C@H]3O)cc2)cc1	?	2%	1.6µM*	-5%	0%	i
N#CC(=C(N)Sc1ccc(N)cc1)c1ccccc1C(F)(F)F	/	/	/	/	7%	/
COc1ccc(N2C(=O)CS(=O)(=O)C23C(=O)N(Cc2ccccc2F)c2ccccc23)cc1Cl (stereo not given)	/	-8%	/	13%	-3%	?
COc1ccccc1CNC(=O)c1ccc(-c2ccccc2Cl)o1	-23%	-40%	-15%	16µM*	0%	i
CCCN1CCC(=O)N(CCSc2ccc(C)cc2)CC1	0%	-34%	6%	-8%	44%	i
COC(=O)c1cc(Cl)ccc1OC	/	/	/	/	7%	i
Cc1ccc(NS(=O)(=O)c2cc(-c3n[nH]c(=O)c4ccccc34)ccc2C)cc1	18µM*	-4%	15µM*	?	-9%	?
